Screening data as filed in PubChem.
Only some compounds are listed: those with a hit (about 2.6% of all), similar ones and a draw of the others.
PABP FP inh: PABP poly(A) RNA binding inhibitors, primary screen, biochemical, fluorescence polarization, uHTS. Polyadenylate-binding protein 1 (Homo sapiens), P11940. calls only at 35 µM. 290,000 tested, 1% active;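 further: calls also rest on retests at 20 µM and on dose response follow-up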
PABP1 MLLE inh: inhibitors of PABP1 MLLE–PAM2 peptide binding, primary screen, biochemical, fluorescence polarization, FITC-PAM2, GST-MLLE | Polyadenylate-binding protein 1 (Homo sapiens), P11940 | 360,000 tested, 0.36% active | inhibition, % at 20 µM; in the data active means inhibition above about 35%, passing the limit was not always enough;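 further: plate controls were DMSO wells with GST-MLLE for no effect and wells lacking GST-MLLE protein for full effect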
APOBEC3A inh: APOBEC3A ssDNA deaminase inhibitors, primary screen, selectivity assay for APOBEC3G inhibitor project, biochemical, FAM/TAMRA oligo cleavage fluorescence | DNA dC->dU-editing enzyme APOBEC-3A (Homo sapiens), P31941 | recombinant A3A, FAM/TAMRA ssDNA deamination fluorescence | inhibition, % at 20 µM | 330,000 tested, 0.41% active;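 active means at least 40% inhibition at 20 µM here, with at most 30% in a related deaminase screen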;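 further: plate controls were A3A with DMSO for no effect and wells lacking A3A enzyme for full effect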
A3G deaminase: APOBEC3G DNA deaminase inhibitors, primary screen, biochemical, fluorescence, single-stranded DNA substrate, uHTS; DNA dC->dU-editing enzyme APOBEC-3G (Homo sapiens), Q9HC16; recombinant A3G, ssDNA deamination FAM/TAMRA fluorescence; inhibition, % at 20 µM; 330,000 tested, 0.28% active; AID 493012, 2011;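 active means inhibition of at least 40% at 20 µM, with no more than 30% in the related APOBEC3A deaminase screen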;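 further: plate controls were DMSO wells with A3G for no effect and wells lacking A3G enzyme for full effect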
eIF4H FP inh: human eIF4H binding inhibitors, primary screen, translation initiation inhibitor project, biochemical, uHTS, fluorescence polarization. AID 2012, 2009. inhibition, % at 35 µM. eIF4H fluorescence polarization binding assay. 290,000 tested, 0.94% active. Eukaryotic translation initiation factor 4H (Homo sapiens), Q15056;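 further: calls also rest on retests at 20 µM and on dose response follow-up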
PHOSPHO1 inh: PubChem AID 1565; Phosphoethanolamine/phosphocholine phosphatase (Homo sapiens), Q8TCT1; recombinant PHOSPHO1, absorbance phosphatase assay; inhibition, % at 13.3 µM; 290,000 tested, 1.1% active; in the data active means inhibition above about 60%
Target sequence (Q8TCT1 whole entry, looked up): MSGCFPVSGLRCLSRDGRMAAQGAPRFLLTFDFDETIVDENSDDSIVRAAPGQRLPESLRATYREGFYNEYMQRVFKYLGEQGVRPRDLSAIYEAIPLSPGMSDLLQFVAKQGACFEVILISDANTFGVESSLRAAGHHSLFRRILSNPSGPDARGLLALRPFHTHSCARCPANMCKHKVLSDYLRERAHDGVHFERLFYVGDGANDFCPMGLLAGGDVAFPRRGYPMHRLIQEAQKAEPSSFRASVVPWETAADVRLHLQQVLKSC
* = called active by the depositor; i = inactive; u = inconclusive; x = not tested or not shown; + = active, no number. Unless noted, how the calls were made is not given here.

SMILES | PABP FP inh | PABP1 MLLE inh | APOBEC3A inh | A3G deaminase | eIF4H FP inh | PHOSPHO1 inh
Cc1ccc(NC(=O)CN2C(=O)N/C(=C/c3cc(C)n(-c4cccc(C(=O)O)c4)c3C)C2=O)cc1 | + | 18 | x | x | 86* | 23
O=C(O)c1ccc2c(c1)C1C=CCC1C(c1ccncc1)N2 (stereo unspecified) | + | 6 | 81 | 57 | 97* | 15
NS(=O)(=O)c1ccc(CNC(=O)Cc2cccs2)cc1 | i | -28 | 23 | 5 | 58* | 14
CCc1csc(CNC(=O)C2CCC(=O)N(Cc3cccc(F)c3)C2)n1 (stereo unspecified) | i | 7 | 0 | -9 | -7 | 14
Cc1ccc(C(C)NC(=O)CSc2ccc(S(=O)(=O)N3CCOCC3)cn2)cc1C (stereo unspecified) | x | 36 | x | x | x | x
COc1cc(C(=S)N2CCCCC2)ccc1O | i | 38* | -7 | -2 | -6 | 34
C/C(=N\Nc1ccc(C(=O)O)cc1)c1ccc2c(c1)Nc1ccccc1S2 | + | 7 | 10 | -3 | 84* | 4
O=C(c1ccc2c3c(cccc13)CC2)C1CCCN(Cc2ccncc2)C1 (stereo unspecified) | i | 7 | 0 | -6 | -8 | 13
Cc1ccc(S(=O)(=O)N2CCC(C(=O)C3C(=O)CCCC3=O)CC2)cc1 | i | 3 | -3 | -6 | -2 | 41
CC(Sc1ccc(Br)cc1)C(N)=O (stereo unspecified) | i | 5 | 102* | 0 | -2 | -15
Cc1cccc(NC(=O)CN2C(=O)N/C(=C\c3ccc(-c4cccc(C(=O)O)c4)o3)C2=O)c1 | + | -1 | 25 | 8 | 79* | 37
O=C(COC(=O)c1cccc(S(=O)(=O)N2CCCC2)c1)Nc1ccc(Cl)cc1 | x | 2 | x | x | x | x
Cc1cc(C)cc(C(N)=Nc2cccc(C#N)c2)c1 | i | 5 | 0 | -2 | -3 | 3
O=C1/C(=C\c2ccc(-c3ccccc3Cl)o2)SC(=S)N1CC1CCCO1 (stereo unspecified) | u | -78 | 0 | -1 | u | 81*
CCOc1ccc2[nH]c(=S)[nH]c2c1 | i | -6 | 1 | 24 | -13 | 103*
CC(C)(C)/C(O)=C(/C#N)c1nc2ccccc2[nH]1 | i | 4 | -3 | -5 | 7 | 5
CC(Oc1ccccc1F)C(=O)NNC(=O)C1CC(=O)N(c2ccc3c(c2)OCCO3)C1 (stereo unspecified) | x | -13 | 2 | 0 | x | x
C=CCNc1nnc(SC2CC(=O)N(c3ccc(OCCC)cc3)C2=O)s1 (stereo unspecified) | i | 32 | -1 | 32 | -2 | 100*
CCCn1c(N)c(N(CCOC)C(=O)c2ccc(N(C)S(=O)(=O)c3ccc(C)cc3)cc2)c(=O)[nH]c1=O | x | -21 | 19 | 9 | x | x
N#CC1=C(N)Oc2cc3ccccc3cc2C1c1cccs1 (stereo unspecified) | u | 19 | -2 | -3 | u | 62*
FC(F)(F)c1ccc(C2Nc3cccc4cccc(c34)N2)cc1 | i | -4 | -2 | -3 | 67 | -16
COC(=O)c1c(NC(=O)c2cccc([N+](=O)[O-])c2)sc(C(N)=O)c1C | + | 5 | -2 | 7 | 63* | -13
O=c1oc2cc([N+](=O)[O-])ccc2nc1/C=C(O)/C=C/c1ccccc1 | i | x | -1 | -2 | 72* | 27
O=C(O)CC(C(=O)O)c1ccc(OCCCCOc2ccc(C(CC(=O)O)C(=O)O)cc2)cc1 (stereo unspecified) | + | -7 | 4 | 2 | 101* | 45
C[C@@H]1[C@@H](Sc2ccccc2)CC(=O)O[C@@H]1c1ccc(-c2ccccc2)cc1 | x | 44* | -8 | -11 | x | x
SMILES | PABP FP inh | PABP1 MLLE inh | APOBEC3A inh | A3G deaminase | eIF4H FP inh | PHOSPHO1 inh
O=[N+]([O-])c1cc(/C=N/Nc2nc3ccccc3[nH]2)c(O)cc1O | + | x | x | x | 80* | 8
Cc1ccc(NC(=O)c2cc(S(=O)(=O)N3CCc4ccccc43)cn2C)cc1 | i | 12 | 0 | -8 | -6 | 18
COc1cccc(OC)c1NC(=O)C1CCCN1C(=O)Nc1ccccc1Cl (stereo unspecified) | i | -3 | 7 | -2 | 3 | 10
CC12CCC(=O)N1C(C(=O)NCc1ccccc1Cl)CS2 (stereo unspecified) | x | 9 | 3 | 8 | x | x
COc1cccc(CC(=O)OCC(=O)N(C)CC(=O)Nc2ccccc2Cl)c1 | x | 1 | -1 | -10 | x | x
NC(=S)Nc1nc2ccccc2[nH]c1=O | i | x | 7 | -1 | 4 | 66*
O=C(CCN1C(=O)/C(=C/c2ccco2)SC1=S)Nc1ccc(C(=O)O)c(O)c1 | + | -8 | 66 | 39 | 86* | 33
COc1ccc2[nH]c3c(=O)n(CCCCC(=O)N4CCC(C(N)=O)CC4)c(=S)[nH]c3c2c1 | i | 51* | -9 | 27 | -2 | 104*
CCOC(=O)c1c(C)oc2c1c(C=NCCO)c(O)c1ccccc12 | i | 52* | x | x | u | -37
COc1ccc(NC(=O)c2c3c(nc4ccccc24)CCC3)cc1S(=O)(=O)N1CCOCC1 | + | -15 | 23 | 24 | 99 | 2
CN(CC(=O)Nc1ccccc1C(F)(F)F)C(=O)c1cc2c(s1)CCCCC2 | x | 2 | -3 | -10 | x | x
C=CCNC(=S)NNC(=O)c1ccc(OCC)cc1 | i | -18 | -4 | -7 | -1 | 50
CN(C)CCn1c2c(c(SCC(=O)Nc3ccccc3)nc1=O)CCCC2 | x | 5 | -2 | -5 | x | x
COc1ccc(C=Nc2ccc3[nH]ncc3c2)c(O)c1 | + | 0 | 0 | -3 | 77* | -3
CCCCn1c(=O)c(CCC(=O)OCC(=O)NC(=O)NCCC(C)C)nc2ccccc21 | i | 18 | 1 | 4 | + | 1
Cc1ccc(C(O)P(=O)(OCc2ccccc2)c2ccc(N(C)C)cc2)cc1 (stereo unspecified) | i | 4 | -1 | 11 | 2 | 46
Cc1ccc(S(=O)(=O)c2cc3c(=O)n4ccccc4nc3n(Cc3ccco3)c2=N)cc1C | + | x | 8 | 11 | 67* | -4
CC(C)CN1CCNC(=O)C1CC(=O)NCCCN1CCCc2ccccc21 (stereo unspecified) | + | 11 | -4 | -6 | 16 | 37
CC(C)n1c(N2CCN(S(=O)(=O)c3cccc([N+](=O)[O-])c3)CC2)nc2ccccc21 | i | -10 | -2 | -3 | -1 | 61*
CC1(C)c2ccccc2N2CC(=O)NC21/C=C/c1ccco1 (stereo unspecified) | i | -25 | 0 | -3 | 24 | 28
